According to PubChem BioAssay AID939 (National Center for Advancing Translational Sciences (NCATS), 2007):
Inconclusive results are not listed. Where a call stands in place of a potency, no number is given. Calls of active or inactive are those of the source. Calls come from the whole dose curve; as a rule, active = well fitted activation curve with a large enough effect in the main read-out, with a control signal flat; inconclusive = small, poorly fitted or top-dose-only effect, or effect the other way, or a change in a side signal; inactive = no such curve, though single readings can be large or run the other way.
Potency is the fitted concentration of half-maximal effect.

Each compound was assayed against Thyrotropin receptor (Homo sapiens) (UniProt P16473) (assay: Confirmation Concentration-Response Assay for Agonists of the Thyroid Stimulating Hormone Receptor). Conditions: HEK293 TSHR-CNG cells, membrane potential dye, cAMP; series mostly up to 25.6 µM.
Sequence of Thyrotropin receptor (Homo sapiens) (P16473 whole entry, looked up): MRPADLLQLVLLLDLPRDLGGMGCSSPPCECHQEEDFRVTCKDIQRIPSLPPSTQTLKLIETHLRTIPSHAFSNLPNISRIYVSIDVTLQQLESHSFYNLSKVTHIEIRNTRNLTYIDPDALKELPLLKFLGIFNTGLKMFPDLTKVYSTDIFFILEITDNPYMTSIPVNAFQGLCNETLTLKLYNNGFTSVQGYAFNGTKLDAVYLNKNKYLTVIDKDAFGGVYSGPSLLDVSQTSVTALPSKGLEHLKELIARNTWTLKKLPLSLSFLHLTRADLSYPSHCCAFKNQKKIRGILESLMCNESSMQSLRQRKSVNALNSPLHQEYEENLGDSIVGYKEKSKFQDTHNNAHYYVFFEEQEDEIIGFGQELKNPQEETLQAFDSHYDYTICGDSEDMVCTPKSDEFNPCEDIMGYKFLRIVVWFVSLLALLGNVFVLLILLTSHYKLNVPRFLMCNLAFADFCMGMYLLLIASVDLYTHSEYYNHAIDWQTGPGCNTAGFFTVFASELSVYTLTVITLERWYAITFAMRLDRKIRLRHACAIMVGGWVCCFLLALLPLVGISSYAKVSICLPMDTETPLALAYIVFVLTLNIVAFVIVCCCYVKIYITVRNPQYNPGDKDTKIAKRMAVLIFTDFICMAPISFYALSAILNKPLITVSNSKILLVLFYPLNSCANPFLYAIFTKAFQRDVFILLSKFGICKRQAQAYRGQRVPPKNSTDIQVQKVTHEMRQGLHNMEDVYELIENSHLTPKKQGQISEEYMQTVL
Text: NIH Chemical Genomics Center [NCGC] NIH Molecular Libraries Screening Centers Network [MLSCN] MLSCN Grant: 1 X01 MH080680-01 PI Name: Dr. Marvin Gershengorn, NIH NCGC Assay Overview: Thyroid Stimulating Hormone Receptor TSH is an alpha/beta heterodimeric glycoprotein hormone secreted from the anterior pituitary gland which belongs to the glycoprotein hormone family. The actions of TSH are mediated by a seven-transmembrane receptor, which upon TSH binding couples preferentially to the G-alpha (s) protein (Gs), resulting in activation of adenylate cyclase and increase in cyclic adenosine 3', 5' monophosphate (cAMP). The TSH receptor (THSR) is mainly expressed in thyroid follicular cells and regulates their growth and function. Recombinant TSH is used to activate TSHR in patients with thyroid cancer receiving thyroid hormone suppression therapy and to screen for residual tumor after surgery, but it is expensive and must be administered intramuscularly. An orally active small molecule TSHR agonist would serve as an invaluable research tool for studying TSHR pharmacology and physiology, and would have multiple advantages in therapeutic settings. However, no selective small molecule agonist of the TSH receptor exists, and no small molecule screen for TSHR agonists has ever been reported. This cell based assay utilized a cyclic nucleotide gated ion channel (CNG) as a biosensor for cAMP induction by potential TSHR agonists. TSHR cell line HEK 293 cells stably expressing the TSHR as well as a modified CNG were purchased from BD biosciences. Stimulation of cAMP production causes the CNG to open and subsequent membrane depolarization to occur. A fluorescent membrane potential dye (BD biosciences) was utilized to detect cAMP stimulation in TSHR cells. The cells were maintained in DMEM medium (Invitrogen) containing 10 % FBS (Hyclone), 100 units/ml Penicillin, 100 ug/ml Streptomycin (Invitrogen), and 250 ug/ml Geneticin (Invitrogen) and 1 ug/ml Puromycin (Invitrogen) at 37C in 5% CO2. HEK 293 cells expressing CNG but without TSHR (parental cells) were used in concert to control for compounds signaling through endogenous receptors and targets of HEK 293 cells.
NCGC Assay Protocol Summary: High Throughput Screening. Freshly passaged cells (TSHR or parental) were dispensed into 1536-well assay plates at 4 ul/well in DMEM containing phenol red (Invitrogen), 10% FCS (Hyclone), and 100 units/ml Penicillin, 100 ug/ml Streptomycin (Invitrogen) and incubated at 37 C with 5% CO2 for 20 to 36 hrs before the robotic screening. The screen was initiated by addition of 4 ul/well membrane potential dye containing 100 uM RO 20-1724 (Sigma Aldrich), followed by 60 min incubation at room temperature to allow for dye equilibration across the cell membrane. 23 nl/well compound or control was then added to the assay plates, which were incubated for additional 30 min before reading a Envision fluorescence plate reader (Perkin Elmer) in bottom-read mode for fluorescence intensity (emission at 590 nm). Keywords: Thyroid-stimulating hormone TSH, TSHR, TSHR agonist, quantitative high throughput screening, qHTS, HTS, probe identification, CNG, cAMP, cyclic nucleotide gated ion channel PubChem
For `O=c1c2ccccc2ncn1-c1ccc2c(c1)OCCO2`, the Potency was “inactive”. `O=C(Nc1ccc(N2CCOCC2)cc1)C1CC1` was tested, and the Potency was “inactive”. In the case of `Cc1occc1-c1nnc(SCC(=O)NCc2ccc3c(c2)OCO3)n1CC(C)C`, the Potency is reported as 12600 nM (active). `O=C1C2C3CCCC3=C3CCCC3C2C(=O)N1c1ccc(Cl)cc1` (stereo not given) was tested, and the Potency was 1580 nM (active). For `COc1cc(NC(=O)c2cc(-n3cnnc3)ccc2Cl)cc(OC)c1`, the Potency was “inactive”. With `Cc1cc(C)nc(N(C#N)CC(=O)N2CCC(C(N)=O)CC2)n1` the Potency was “inactive”. With `Nc1ccc2c(c1)COc1ccccc1O2` the Potency was “inactive”. `COc1cc(/C=N/n2c(SC)nnc(C(C)(C)C)c2=O)ccc1O` was tested, and the Potency was “inactive”. With `CCOC(=O)c1cnc(-n2nc(C)cc2C)nc1-n1nc(C)cc1C` the Potency was “inactive”. In the case of `CCOC(=O)C1C(=O)Nc2nc(C)nn2C1c1ccccc1` (stereo not given), the Potency is reported as “inactive”. In the case of `Cc1ccc(C)c(Cn2c(C(C)O)nc3ccccc32)c1` (stereo not given), the Potency is reported as 3980 nM (active). For `CCOC(=O)CSc1nnc(NC(=O)c2cccc(S(=O)(=O)N3CCCCC3)c2)s1`, the Potency was “inactive”. `CN1C(=O)C2C=CC1C1C(=O)N(c3ccccc3)C(=O)C21` (stereo not given) was tested, and the Potency was “inactive”. In the case of `O=C(CN(Cc1ccccc1Cl)C(=O)Cn1nnc(-c2cccs2)n1)NCC1CCCO1` (stereo not given), the Potency is reported as “inactive”. In the case of `NC(=O)c1nsc(C(=O)N(CC(=O)NCc2ccc3c(c2)OCO3)C2CCCCC2)c1N`, the Potency is reported as 1260 nM (active). In the case of `CCOC(=O)c1ccc(NC(=O)c2ccc(CN3CCOCC3)cc2)cc1`, the Potency is reported as “inactive”. In the case of `CC(=O)Nc1ccc(S(=O)(=O)N(C)c2ccccc2)cc1`, the Potency is reported as “inactive”. `c1ccc(-n2cnc3cc(NCc4ccncc4)ccc32)cc1` was tested, and the Potency was “inactive”. For `CCc1ccc(-c2nc(CN3CCC(C(=O)N4CCN(c5ccccc5)CC4)CC3)c(C)o2)cc1`, the Potency was “inactive”. For `Cc1cc(Cl)c(S(=O)(=O)Nc2ccc3c(c2)OCO3)cc1OCC(N)=O`, the Potency was “inactive”. With `Cc1ccc(S(=O)(=O)N2CCC(C(=O)NCCCN3CCCCCC3)CC2)cc1` the Potency was “inactive”. For `Cc1cc(-n2c(C)cc(C(=O)CSc3nnnn3-c3ccc(Cl)cc3)c2C)no1`, the Potency was 3980 nM (active). `COCCNC(=O)C(c1ccccc1)N(Cc1cccs1)C(=O)Cn1nnc2ccccc21` (stereo not given) was tested, and the Potency was “inactive”. In the case of `C=CCn1c(NCc2ccc3c(c2)OCO3)nc2ccccc21`, the Potency is reported as “inactive”. For `Cc1oc(-c2cccc(Cl)c2)nc1CN1CCCC(C(=O)NC(C)c2ccc3c(c2)OCCO3)C1` (stereo not given), the Potency was “inactive”. In the case of `O=C1C=C(NCc2ccccc2)C2(CCCCC2)O1`, the Potency is reported as “inactive”. `O=C1N(c2ccccc2)C2CS(=O)(=O)CC2N1c1ccc(Cl)c(Cl)c1` (stereo not given) was tested, and the Potency was “inactive”. In the case of `Cc1ccccc1-n1nc(C)c2cc(C(=O)N3CCN(S(=O)(=O)c4ccc(F)cc4)CC3)sc21`, the Potency is reported as “inactive”. For `O=C(COC(=O)C12CC3CC(CC(C3)C1)C2)NCc1ccco1`, the Potency was 2000 nM (active). For `O=S1(=O)N=C(Oc2ccccc2)c2ccccc21`, the Potency was “inactive”. With `COc1ccc(-c2ccc(-c3noc(C)n3)c(OC)n2)cc1` the Potency was “inactive”. With `C=CCn1c(COc2ccccc2F)nnc1SCC(=O)N1CC(=O)Nc2ccccc21` the Potency was “inactive”. `CC(C)CC(=O)Nc1cccc(-c2cn3ccsc3n2)c1` was tested, and the Potency was “inactive”. `Cc1nn(-c2ccccc2)c(N2CCCC2)c1/C=N/n1cnc2scc(-c3ccccc3)c2c1=O` was tested, and the Potency was 1580 nM (active). In the case of `O=C1CC(c2ccco2)CC2=C1C(c1ccccc1)n1nc(C(F)(F)F)nc1N2` (stereo not given), the Potency is reported as 1000 nM (active). In the case of `CC1(C)c2ccccc2N2CCC(=O)NC21/C=C/c1ccco1` (stereo not given), the Potency is reported as 6310 nM (active). For `CCSCCOC(=O)C1=C(C)N(C)C(=O)NC1c1cc(OC)ccc1OC` (stereo not given), the Potency was “inactive”. With `COc1cccc(C(c2nnnn2Cc2ccccc2)N2CCN(C(=O)c3ccco3)CC2)c1OC` (stereo not given) the Potency was “inactive”. In the case of `CC(=O)N1CCCc2cc(S(=O)(=O)N(CC(C)C)CC(C)C)ccc21`, the Potency is reported as 12600 nM (active). In the case of `Cc1ccccc1NC(=O)N1C2CCCC1CC(NC(=O)C1CC1)C2` (stereo not given), the Potency is reported as “inactive”.
